Screens deposited in PubChem BioAssay by several laboratories.
RmlC RmlD mix – RmlC and RmlD coupled enzyme inhibitors, primary screen, biochemical, 384-well, compound mixtures, retest; 0.39% of 110,000 active; RmlC/RmlD coupled enzyme inhibition, 384-well mixture HTS; inhibition, % at 5.5 µM; in the data active = inhibition above about 30%, passing the limit was not always enough
YopH PTP inh – YopH tyrosine phosphatase inhibitors, primary screen, biochemical, fluorescence Ex485/Em525; AID 898, 2007; inhibition, % (no concentration beside the values); YopH tyrosine phosphatase [Yersinia enterocolitica]; 0.16% of 140,000 active; in the data active = inhibition above about 50%
* marks the source's active call; other numbers are inactive results; . = no result given. Most compounds without a hit are left out; they make up all but 0.44% or so of the library.

SMILES	RmlC RmlD mix	YopH PTP inh
O=C(Nc1cccc(S(=O)(=O)c2cccc(NC(=O)C3CC3)c2)c1)C1CC1	2	-5
O=C(NCc1ccco1)C(c1ccccc1)N(Cc1ccccc1)C(=O)Cn1nnc2ccccc21 (stereo not given)	1	-16
Cc1csc(OCc2ccc(C#N)cc2)n1	-11	-4
N#Cc1c(N)sc(=S)c2c1CCN(Cc1ccccc1)C2	119*	.
S=C(Nc1ccc(Cl)c(Cl)c1)NN1CCOCC1	.	-17
CC(C)n1c2ccccc2c2nnc(SCC(=O)OCN3C(=O)c4ccccc4C3=O)nc21	117*	-7
O=C(NCc1ccccn1)c1coc(=O)c(Br)c1	34*	-13
Cc1onc(-c2c(F)cccc2Cl)c1C(=O)NC(=S)NC1CCS(=O)(=O)C1 (stereo not given)	.	-27
Cc1ccc(C(=O)CC(=O)c2cccc(F)c2)c(O)c1	-8	-4
COCCCNC(=O)C1CCCN(C(=O)Nc2ccc(OC)cc2)C1 (stereo not given)	2	53*
COc1ccc2cc(-c3cc(C(=O)OCC(=O)NC4CCS(=O)(=O)C4)c4ccccc4n3)ccc2c1 (stereo not given)	.	97*
CCOC(=O)c1ccc2c(c1)nc(-c1ccc(F)cc1)c1nccn12	.	-8
COCCCn1c(N)c(C(=O)OC(C)COC)c2nc3ccccc3nc21 (stereo not given)	46*	8
CN(C1=C(N2CCCCC2)C(=O)c2ccccc2C1=O)c1ccccc1	-9	8
CC1CCN(S(=O)(=O)c2ccc3c(c2)oc(=O)n3CC(=O)N2CCc3ccccc3C2)CC1	10	-59
O=c1[nH]c(Nc2ccccc2)cc2ccccc12	-10	101*
COc1ccc(-c2nc(C#N)c(NCC3CCCO3)o2)cc1OC (stereo not given)	42*	7
Cn1nc(-c2ccc(Cl)cc2)nc2c(=O)n(C)c(=O)nc1-2	-86	101*
CC(=O)Nc1ccc(S(=O)(=O)N(C)CC(=O)OCC(=O)c2cc(C)n(-c3ccc4c(c3)OCO4)c2C)cc1	.	-3
COC(=O)Cc1c(C)c2ccc(OCc3nn[nH]n3)cc2oc1=O	31	8
O=C(NN=c1c(=O)c2ccccc2c1=O)c1ccccc1	-62	68*
O=C(Nc1cccnc1)c1ccccc1O	-8	-18
O=C(O)c1cc(-c2ccccc2)nc2ccccc12	4	-27
COc1ccc(C)cc1NC(=O)c1cnc2n(c1=O)CCS2	7	-13
CCc1ccc(C2CC(=O)N3CN(c4ccccc4)CSC3=C2C#N)cc1 (stereo not given)	-6	-21
SMILES	RmlC RmlD mix	YopH PTP inh
C=CCn1c(SCC(=O)c2[nH]c(C)c(C(=O)OCC)c2C)nc2scc(-c3ccc(OC)cc3)c2c1=O	.	-28
COc1ccc(-c2c(C)oc3c(CN4CCN(CCO)CC4)c(O)ccc3c2=O)cc1OC	.	-20
O=C(NN1CCOCC1)c1cc(S(=O)(=O)Nc2cccc(C(F)(F)F)c2)ccc1Cl	.	-24
CCOC(=O)CNc1c(-c2ccc(Cl)cc2)nc2cnccn12	.	-12
C=C(C)CNC(=S)N/N=C1\CCCCc2ccccc21	.	-42
Cc1ccc(NC2=C(N3CCOCC3)C(=O)c3ccccc3C2=O)cc1	-2	89*
CCC(=O)N1Cc2ccccc2-c2ccccc2C1=O	6	52*
N=c1c(C(=O)NCc2ccc(F)cc2)cc2c(=O)n3ccccc3nc2n1CCCN1CCOCC1	31*	-26
COc1ccc(C(=O)/C=C/c2ccc(O)cc2)cc1	-9	.
CC1Cc2ccccc2N1C(=O)CN1CCC(n2nnc3cc(C(F)(F)F)ccc32)CC1 (stereo not given)	13	-20
N#Cc1nc(-c2cccs2)oc1N1CCOCC1	-8	-4
O=C(O)CCN1Cc2ccccc2C1=O	14	-1
Cc1ccc(NC(=O)c2ccnc(C(C)(C)C)c2)cc1	4	68*
COCCCn1c2nc3ccccc3nc2c2c(=O)n(Cc3ccccc3Cl)cnc21	75*	.
COc1ccc2cc(CCN3C(=O)c4ccccc4C3=O)c(=O)[nH]c2c1	.	-28
CCOC(=O)N1CCC(N2C(=O)c3ccccc3C2Nc2ccc3c(C)cc(=O)oc3c2)CC1 (stereo not given)	89*	-33
O=C1NC2CCCCC2NC1CC(=O)N1CCN(c2ccccc2)CC1 (stereo not given)	.	-4
Cc1ccc(CCNc2ccccc2C)cn1	6	-28
CC1(C)C[C@H](O)[C@@]23C[C@@H](OC2=O)[C@]2(C)C(=CCC4[C@@]5(C)CC[C@H](O)C(C)(C)C5CC[C@]42C)[C@@H]3C1 (stereo not given in full)	1	.
COc1ccc(OC)c(-c2c3cc(O)c(=O)cc-3oc3cc(O)c(O)cc23)c1	.	55*
Cc1ccc(S(=O)(=O)NNc2ccccc2)c(C)c1	.	-37
COc1ccc(Oc2c(C)oc3c(CN(C)C)c(O)ccc3c2=O)cc1	23	-3
[O-]/[N+](=C\c1ccc(F)cc1)c1ccccc1	-13	59*
O=C(C1=C(c2ccccc2)C(=O)c2ccccc2C1=O)c1ccccc1	.	-30
CN(C(=O)c1ccccn1)c1nnc(-c2ccncc2)s1	.	7
SMILES	RmlC RmlD mix	YopH PTP inh
C=CCNC(=O)c1c(CSc2ccc(Cl)cc2)noc1C(=O)NCc1ccccc1	9	.
O=[N+]([O-])c1ccc2nnn(O)c2c1	.	-20
Cc1ccc(S(=O)(=O)/N=C2/C=C(Sc3ncn[nH]3)C(=O)c3ccccc32)c(C)c1	.	101*
Clc1ccc2nc3ccccn3c2c1	39*	-32
O=C1C(Nc2ccccc2)=C/C(=N/S(=O)(=O)c2cccs2)c2ccccc21	.	-13
CN(C1=C(NC(=O)c2ccccc2)C(=O)c2ccccc2C1=O)C1CCS(=O)(=O)C1 (stereo not given)	.	65*
CCOCC(=O)N1CCN(c2ccc([N+](=O)[O-])cc2)CC1	.	-23
Cc1csc(NC(=O)c2cc3c(s2)-c2ccccc2OC3)n1	-9	-2
O=[N+]([O-])c1ccc(-c2csc3[n+]2CCS3)cc1	-4	51*
CCCc1cc(=O)oc2c(CN3CCOCC3)c(O)ccc12	166	16
Cc1cc(=O)n2c(ccc3ccccc32)c1C#N	8	-17
O=C(CC12CC3CC(CC(C3)C1)C2)N1CCN(S(=O)(=O)c2cccs2)CC1	.	-11
COc1ccc(-c2nnc(N(C)C(=O)c3ccno3)s2)cc1	22	-19
Cc1ccccc1CN1[C@@H](C(C)C)COCCS1(=O)=O	-6	.
CC1(c2nnc(-c3ccc(F)cc3)o2)CC(c2cccc(Cl)c2)=NO1 (stereo not given)	-8	.
C#Cc1ccc([C@H]2C=C(C(=O)NCc3nc4ccccc4[nH]3)O[C@@H](OCC)[C@@H]2CCCO)cc1	6	.
Oc1ccc(C=Nc2ccc3ncccc3c2)c(O)c1	12	72*
Cc1[nH]n(-c2ccccc2)c(=O)c1/C=N/c1ccccn1	3	-32
COC(=O)c1c(N)n(CCCN2CCOCC2)c2nc3ccccc3nc12	-6	-17
